TDP1 inh: qHTS Assay for Inhibitors of Tyrosyl-DNA Phosphodiesterase (TDP1). Tyrosyl-DNA phosphodiesterase 1 (Homo sapiens), Q9NUW8. recombinant TDP1, AlphaScreen DNA substrate cleavage. Potency, µM (doses to about 130 µM), for the others: at the highest dose activity change, negative = inhibition, hits mostly inhibitors. 350,000 tested, 0.28% active. AID 485290, 2010; note: % is set by controls: 0 for no effect and ±100 for the full control effect; nearly all actives have a fitted effect of over 40% in size
Target sequence (Q9NUW8 whole entry, looked up): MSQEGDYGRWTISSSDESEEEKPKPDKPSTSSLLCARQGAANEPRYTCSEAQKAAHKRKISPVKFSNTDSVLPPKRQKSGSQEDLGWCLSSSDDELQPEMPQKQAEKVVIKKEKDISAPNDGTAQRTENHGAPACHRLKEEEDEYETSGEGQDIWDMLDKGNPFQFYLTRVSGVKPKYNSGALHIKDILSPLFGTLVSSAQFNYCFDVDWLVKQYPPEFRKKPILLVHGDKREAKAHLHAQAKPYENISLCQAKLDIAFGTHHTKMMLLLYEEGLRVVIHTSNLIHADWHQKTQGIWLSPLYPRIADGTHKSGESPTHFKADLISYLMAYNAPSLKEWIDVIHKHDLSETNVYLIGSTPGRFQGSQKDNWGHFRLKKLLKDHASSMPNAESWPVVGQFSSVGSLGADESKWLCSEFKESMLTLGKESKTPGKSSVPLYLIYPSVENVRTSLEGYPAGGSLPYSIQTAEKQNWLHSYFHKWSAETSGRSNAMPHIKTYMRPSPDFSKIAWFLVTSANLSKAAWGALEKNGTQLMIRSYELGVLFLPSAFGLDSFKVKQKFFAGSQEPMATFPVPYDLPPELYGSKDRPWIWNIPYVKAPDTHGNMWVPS
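Here, a 5' biotin and 3' phosphotyrosine-FITC DNA oligonucleotide reports Tdp1 activity: intact substrate bridges AlphaScreen beads, while cleavage leaves a 3' phosphate and drops signal. All incubations at room temperature.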
TDP1 cell CPT: qHTS for Inhibitors of human tyrosyl-DNA phosphodiesterase 1 (TDP1): qHTS in cells in presence of CPT. chicken DT40 Tdp1-/-;hTDP1 cells + 20 nM CPT, ATP luminescence, 48 h. Potency, µM (top dose mostly 46.2 µM), without a hit: at the highest dose activity change, negative = growth inhibition, usual class: inhibitors. 420,000 tested, 12% active; note: % is set by controls: 0 for no effect and ±100 for the full control effect; nearly all actives have a fitted effect of over 55% in size
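Cell growth measured by CellTiter-Glo luminescence after a minimum 48 h, 37 C compound exposure with 20 nM CPT in Tdp1-knockout DT40 cells stably expressing hTDP1, seeded 400/well; qHTS titration format.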
ClpP mod: qHTS Assay for Activators of ClpP; ATP-dependent Clp protease proteolytic subunit (Bacillus subtilis (strain 168)), P80244; purified B. subtilis ClpP, FRET peptide cleavage, 20 min; Potency, µM (series often up to 57.5 µM), without a hit: top-dose activity change, negative = active; 340,000 tested, 1.9% active; AID 651965, 2013; active = well fitted falling curve with a large enough effect; inconclusive = small, poorly fitted or top-dose-only effect; inactive = no such curve, though single readings can be large or run the other way; note: the source files actives as falling curves though it sought activators and does not explain the sign; nearly all actives have a fitted effect of over 65% in size
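Purified B. subtilis ClpP, 10 microg/mL final in Tris/HCl pH8 with KCl, BSA, glycerol and Tween-20, cleaved an Abz/nitrotyrosine-quenched decapeptide. Fluorescence (ex 320, em 430) was read at 0 and 20 min at room temperature. Delta was normalized to 5.8 microM ADEP and DMSO/no-enzyme controls.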
DT40 TDP1 no CPT: qHTS for Inhibitors of human tyrosyl-DNA phosphodiesterase 1 (TDP1): qHTS in cells in absence of CPT; DT40 Tdp1-/- hTDP1 cells, no CPT, ATP luminescence, 48 h; Potency, µM (top dose mostly 46.2 µM), inactives show top-dose activity change, negative = growth inhibition, usual class: inhibitors; 420,000 tested, 15% active; note: % is set by controls: 0 for no effect and ±100 for the full control effect; nearly all actives have a fitted effect of over 55% in size
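Readout: luminescence from CellTiter-Glo after 30 min in the dark at RT. Cells: DT40 Tdp1-/- with stable hTDP1, 400/well. Exposure: compounds alone, ≥48 hr, 37 °C.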
Active calls of the source: *; ? = inconclusive; nt = no result given; [ ] = remark or other dose. Sampled rows, rich in hits. Any-hit rate of the full collection: about 17%. Unless noted, calls come from the whole dose curve; as a rule, active = well fitted curve in the direction sought with a large enough effect; inconclusive = small, poorly fitted or top-dose-only effect, or another doubt; inactive = no such curve, though single readings can be large; an effect the other way counts as inactive or inconclusive. Potency is the fitted concentration of half-maximal effect.

SMILES | TDP1 inh | TDP1 cell CPT | ClpP mod | DT40 TDP1 no CPT
COc1ccccc1CNC(=O)c1ccoc1C | 9.6% | 4.6% | -1.0% | -10.7%
O=C(CN1C(=O)C(=O)N(Cc2ccccc2)C1=O)Nc1ccc(F)c(Cl)c1 | 8.0% | -0.3% | nt | -5.0%
Nc1nc(Nc2ccccc2)nc(NC2CCCCC2)c1[N+](=O)[O-] | nt | 13µM* | -2.0% | ?
O=c1oc2ccc(F)cc2cc1-c1nc(-c2cccs2)no1 | 5.1% | -19.8% | -6.2% | -13.7%
CC(C(=O)NC1CCCc2ccccc21)N1CCN(c2ccc(F)cc2)CC1 (centres undefined) | 2.7% | ? | -6.7% | 16.4µM*
Cc1ccc(S(=O)(=O)C(CNC(=O)C(=O)NCc2ccccc2C)c2cccs2)cc1 (centres undefined) | -2.6% | ? | -2.4% | ?
CCN(CCNC(=O)C1CCCN(c2ncnc3c2nc2n3CCCCC2)C1)Cc1ccccc1 (centres undefined) | 5.9% | ? | 0.7% | 25.9µM*
COc1ccccc1S(=O)(=O)N(C)C[C@H]1Oc2cc(C#CCC3CCCC3)ccc2S(=O)(=O)N([C@H](C)CO)C[C@H]1C | nt | 13µM* | -5.2% | 8.2µM*
C[C@@H]1ON(C)[C@H]2C[C@H]3c4[nH]c5ccccc5c4CCN3C[C@@H]12 | nt | 9.4% | -21.5% | -9.7%
COC(=O)c1c(C)oc2ccc(N(C(=O)c3ccncc3)S(=O)(=O)c3ccc(OC)cc3)cc12 | nt | 0.581µM* | -2.8% | 0.517µM*
O=[S+]([O-])(/C=C/c1nc(Nc2cc(F)cc(F)c2)c2ncn(CC(F)F)c2n1)c1ccccc1 | 0.0% | nt | nt | nt
CCOC(=O)CC1(NC(=O)C2CCC(=O)N(CCc3ccc(OC)cc3)C2)CCCCC1 (centres undefined) | 2.6% | -16.2% | -2.1% | -2.4%
CCCC(=O)Nc1cc(-c2nnc(OC)c3ccccc23)ccc1N1CCCCC1 | 6.3% | nt | nt | nt
CC(=O)Nc1ccc(-c2ccnc3c2CC(C(=O)NCc2ccco2)O3)cc1 (centres undefined) | nt | 0.184µM* | 4.2% | 0.0065µM*
Oc1c(N=NC(=S)Nc2ccccc2F)c2ccccc2n1Cc1cccc(Cl)c1 | 9.2% | 6.51µM* | -1.5% | 6.51µM*
CCc1cccc(NC(=O)CN(c2ccc(C)cc2)S(=O)(=O)c2cccs2)c1 | -2.3% | ? | -1.5% | 16.4µM*
CCOC(=O)NC1(C(F)(F)F)NC(=O)N(c2cccc(C(F)(F)F)c2)C1=O (centres undefined) | 1.4% | -5.3% | 0.9% | -1.5%
COc1ccc(NC(=S)NCCC(c2ccccc2)c2ccccc2)c(OC)c1 | 5.2% | 17.8µM* | -3.3% | 15.8µM*
CN(C)S(=O)(=O)c1ccc(Cl)c(NC(=O)CSc2nc3ccccc3c(=O)n2CCCN2CCOCC2)c1 | 0.0% | ? | 0.4% | 25.9µM*
CCC(CN)CC(C)CCNCC(O)CNCC(C)CC(CC)CN (centres undefined) | nt | -1.2% | nt | 3.1%
O=C(c1ccc(S(=O)(=O)N2CCCCCC2)cc1)N1CCN(Cc2ccccc2)CC1 | -0.5%[56.1 µM] | -29.8% | 0.5% | -26.8%
Fc1ccc(-c2nc3c4ccccc4ccn3c2Cc2ccccc2)cc1 | nt | -13.1% | ? | ?
O=C(NCc1ccco1)C(c1ccncc1)N(C(=O)Cn1nnc2ccccc21)c1ccccc1F (centres undefined) | nt | 3.8% | nt | 5.5%
Cc1[nH]c(C)c(S(=O)(=O)NCCc2ccc(S(N)(=O)=O)cc2)c1C(=O)N1CCCC1 | 1.9% | ? | -1.1% | ?
CCOc1ccc(CCNC(=O)c2cccc(C#N)c2)cc1OCC | 4.8% | -16.2% | nt | ?
SMILES | TDP1 inh | TDP1 cell CPT | ClpP mod | DT40 TDP1 no CPT
CC(C)(C)c1ccc(C(=O)NC(=O)COC(=O)c2ccc(Br)o2)cc1 | nt | ? | 31.6µM* | ?
CN1OC[C@@H]2CN(S(=O)(=O)c3cc(Cl)cc(Cl)c3)[C@H](c3ccc(-c4ccc(C#N)cc4)cc3)C[C@@H]21 | nt | ? | 1.4% | 20.6µM*
CCSc1nc(-c2ccccc2OC)nc2c1Cc1c(CO)cnc(C)c1O2 | 2.6% | 8.2µM* | -9.1% | 8.2µM*
O=C(NCc1ccc(F)cc1)c1ccc(CS(=O)(=O)Cc2ccc(F)cc2)o1 | -1.9% | ? | -0.2% | ?
O=C(NCCCn1ccnc1)c1cc(-c2cccs2)on1 | 7.8% | 4.61µM* | -3.3% | 4.61µM*
COc1cccc(C(NC(C)=O)c2nc(-c3cccc(O)c3)cs2)c1 (centres undefined) | nt | 23.1µM* | -13.9% | 18.4µM*
CC(C)=CCN1CCN(Cc2cccn2-c2ccccn2)CC1CCO (centres undefined) | 7.6% | 3.0% | 28.2µM* | -16.8%
CSc1ccc(CN2CCC(C)(Oc3ccccc3C)C2)cc1 (centres undefined) | nt | ? | 0.0% | ?
COc1cccc(C(=O)NNC(=S)NC2CCCCC2)c1 | 3.5% | 16.4µM* | 6.9% | ?
COc1ccc(S(=O)(=O)N2CCCCC2c2cc(C(=O)Nc3ccc4c(c3)OCO4)no2)cc1 (centres undefined) | nt | 18.4µM* | -3.0% | 14.6µM*
Cc1ccc(C(=O)c2oc3ccccc3c2NC(=O)Cc2ccccc2)cc1 | 4.2% | nt | ? | nt
CCN1CCCC1CNC(=O)C(=O)NCCc1ccc(OC)c(OC)c1 (centres undefined) | -3.7% | 25.1% | nt | -4.2%
Cc1ccc(N=C2NC(=O)/C(=C/C=C/c3ccco3)S2)cc1 | -5.6% | ? | 0.8% | 23.1µM*
Nc1nc(NCc2ccc(Cl)c(Cl)c2)c2[nH]cnc2n1 | 2.4% | ? | -0.3% | 12.6µM*
Cc1cccc(-c2nc(CSc3nncn4c3cc3sccc34)c(C)o2)c1 | 0.0% | -96.3% | 0.5% | ?
COc1ccc(-c2csc(C(O)c3ccc(F)c(OC)c3)n2)cc1 (centres undefined) | nt | 13µM* | -2.8% | 14.6µM*
Cc1ccc(Cl)cc1NC(=O)Cn1c(SCC(=O)NCc2ccccc2)nc2ccccc21 | 6.2% | ? | 2.9% | ?
Cc1nn(-c2ccccc2)c2c1c(C)c(CCC(=O)N1CCOCC1)c(=O)n2C | 5.4% | 23.1µM* | -23.3% | ?
Fc1ccccc1SCc1nnc(-c2ccccc2Br)o1 | nt | 5.8µM* | nt | 25.9µM*
CCC(C)n1c(SCC(=O)NC2CCS(=O)(=O)C2)nc2ccccc2c1=O (centres undefined) | 5.2% | -21.9% | 2.2% | -29.9%
Cc1cnc2ccc(I)cc2c1/C=C/c1ccc(N(C)C)cc1 | nt | ? | -0.1% | 4.47µM*
CC(C)CNC(=O)c1coc(=O)c(Br)c1 | 0.0% | 0.411µM* | 3.1% | 0.82µM*

Screening data: PubChem, National Center for Advancing Translational Sciences (NCATS)
